A number with no mark means an inactive call. Records with an inconclusive call do not appear. The source made the active and inactive calls. Unless noted, calls follow the shape of the dose curve; as a rule, active = well fitted curve in the direction sought with a large enough effect; inconclusive = small, poorly fitted or top-dose-only effect, or another doubt; inactive = no such curve, though single readings can be large; an effect the other way counts as inactive or inconclusive.
How the values were obtained:
[1] = biological target: Lysosomal acid glucosylceramidase (Homo sapiens) (UniProt P04062); test: Glucocerebrosidase-p2 (AID 348; in the data active = potency below about 10 µM; also: potency is read from the fitted curve at half-maximal effect); conditions: purified GBA, blue fluorogenic substrate, 40 min
Sequence of Lysosomal acid glucosylceramidase (Homo sapiens) (P04062 whole entry, looked up): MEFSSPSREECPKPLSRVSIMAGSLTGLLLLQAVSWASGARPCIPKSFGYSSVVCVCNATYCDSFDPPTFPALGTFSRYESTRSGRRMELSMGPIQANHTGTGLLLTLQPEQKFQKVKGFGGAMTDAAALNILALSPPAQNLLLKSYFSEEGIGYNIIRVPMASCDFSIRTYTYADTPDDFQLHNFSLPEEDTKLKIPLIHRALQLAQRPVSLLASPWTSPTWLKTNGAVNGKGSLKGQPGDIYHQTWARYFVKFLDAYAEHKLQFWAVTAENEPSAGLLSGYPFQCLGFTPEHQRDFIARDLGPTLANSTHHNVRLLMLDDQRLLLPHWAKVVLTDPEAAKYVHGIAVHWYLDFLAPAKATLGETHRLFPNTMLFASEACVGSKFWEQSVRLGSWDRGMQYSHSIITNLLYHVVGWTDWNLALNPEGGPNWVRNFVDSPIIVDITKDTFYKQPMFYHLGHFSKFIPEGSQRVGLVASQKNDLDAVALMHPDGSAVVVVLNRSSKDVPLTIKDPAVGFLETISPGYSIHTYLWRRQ
How it was run: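 Compounds titrated from 0.6 nM upwards against 0.2 nM enzyme in pH 5.9 citric acid/KH2PO4, taurocholate, tween-20; blue fluorogenic substrate 80 uM, 40 min room temperature, stopped and read Ex 365/Em 440 for AC50.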

[2] = AP1 Signaling Pathway (AID 357; active = well fitted curve in either direction with a large enough effect, not every such curve was filed as active; also: % is scaled to controls: 0 for no effect and ±100 for the full control effect); conditions: ME-180 AP-1-bla reporter, EGF-induced, beta-lactamase ratio, 5 h; at 7.69 µM (top of the series) unless noted
How it was run: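 In this screen, ME-180 cells in Opti-MEM with 0.5% dialyzed FBS received EC50 EGF and compound titrations for 5 h. AP-1 reporter beta-lactamase was detected via CCF4 ratio, giving AC50 for positive and negative modulators.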

[3] = biological target: Cytochrome P450 1A2 (Homo sapiens) (UniProt P05177); test: p450-cyp1a2 (AID 410; calls by dose curve; also: potency is read from the fitted curve at half-maximal effect); conditions: recombinant CYP1A2, luciferin-ME demethylation, luminescence; series mostly up to 57 µM
Sequence of Cytochrome P450 1A2 (Homo sapiens) (P05177 whole entry, looked up): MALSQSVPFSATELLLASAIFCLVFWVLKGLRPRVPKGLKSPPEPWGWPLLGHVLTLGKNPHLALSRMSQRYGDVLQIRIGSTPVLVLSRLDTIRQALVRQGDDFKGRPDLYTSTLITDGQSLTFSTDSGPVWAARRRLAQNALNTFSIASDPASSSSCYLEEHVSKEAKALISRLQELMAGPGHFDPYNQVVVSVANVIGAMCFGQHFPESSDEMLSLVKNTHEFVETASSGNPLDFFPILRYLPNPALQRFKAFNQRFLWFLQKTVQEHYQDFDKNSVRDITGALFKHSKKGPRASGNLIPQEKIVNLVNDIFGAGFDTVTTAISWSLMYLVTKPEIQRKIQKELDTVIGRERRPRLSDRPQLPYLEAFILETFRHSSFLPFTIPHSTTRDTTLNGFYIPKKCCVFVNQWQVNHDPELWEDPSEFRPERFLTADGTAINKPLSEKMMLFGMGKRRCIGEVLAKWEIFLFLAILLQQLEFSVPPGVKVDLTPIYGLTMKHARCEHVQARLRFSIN
How it was run: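 Inhibition was calculated relative to 57 uM furafylline (full inhibition). The reaction used human CYP1A2 at 20nM with Luciferin-ME at its Km, 100uM, driven by an NADPH-regenerating system for 60 min at room temperature.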

[4] = NFAT Signaling Pathway (AID 444; active = well fitted curve in either direction with a large enough effect, not every such curve was filed as active;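 also: carbachol stimulus at about its EC50 of 1 µM final; % is scaled to controls: 0 for no effect and ±100 for the full control effect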); conditions: Jurkat NFAT-bla M1, carbachol, beta-lactamase ratio, 5 h; at 7.69 µM (top of the series) unless noted
How it was run: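 Jurkat cells with NFAT-driven β-lactamase reporter and co-expressed M1 receptor, stimulated with carbachol (final 1 uM, ~EC50), compound titration, 5 h at 37 °C. CCF4 loaded 1 h at RT; 460/530 nm ratio gave %activity and AC50.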

[5] = Stat Signaling Pathway (AID 446; active = well fitted curve in either direction with a large enough effect, not every such curve was filed as active;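 also: ME-180 cervical cancer cells given 40 pM IL-6 alongside compound; SIE-controlled beta-lactamase reporter measured as 460/530 nm FRET emission ratio; % is scaled to controls: 0 for no effect and ±100 for the full control effect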); conditions: ME-180 (cervical carcinoma) SIE beta-lactamase reporter, IL-6 stimulated, 5 h; series mostly up to 7.69 µM
How it was run: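 IL-6/STAT signaling read in ME-180 cells via an SIE beta-lactamase reporter. Stimulus was 40 pM IL-6 (its AC50) for 5 hrs, so both activation and inhibition register.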

[6] = biological target: Glucocorticoid receptor (Homo sapiens) (UniProt P04150); test: GR-GFP Redistribution (AID 450;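 active = compounds whose dose series gives a full or clear partial fitted curve of increased nuclear translocation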; also: potency is read from the fitted curve at half-maximal effect); conditions: U2OS GR-GFP nuclear translocation, laser cytometry, 2 h
Sequence of Glucocorticoid receptor (Homo sapiens) (P04150 whole entry, looked up, the tested form may be a part): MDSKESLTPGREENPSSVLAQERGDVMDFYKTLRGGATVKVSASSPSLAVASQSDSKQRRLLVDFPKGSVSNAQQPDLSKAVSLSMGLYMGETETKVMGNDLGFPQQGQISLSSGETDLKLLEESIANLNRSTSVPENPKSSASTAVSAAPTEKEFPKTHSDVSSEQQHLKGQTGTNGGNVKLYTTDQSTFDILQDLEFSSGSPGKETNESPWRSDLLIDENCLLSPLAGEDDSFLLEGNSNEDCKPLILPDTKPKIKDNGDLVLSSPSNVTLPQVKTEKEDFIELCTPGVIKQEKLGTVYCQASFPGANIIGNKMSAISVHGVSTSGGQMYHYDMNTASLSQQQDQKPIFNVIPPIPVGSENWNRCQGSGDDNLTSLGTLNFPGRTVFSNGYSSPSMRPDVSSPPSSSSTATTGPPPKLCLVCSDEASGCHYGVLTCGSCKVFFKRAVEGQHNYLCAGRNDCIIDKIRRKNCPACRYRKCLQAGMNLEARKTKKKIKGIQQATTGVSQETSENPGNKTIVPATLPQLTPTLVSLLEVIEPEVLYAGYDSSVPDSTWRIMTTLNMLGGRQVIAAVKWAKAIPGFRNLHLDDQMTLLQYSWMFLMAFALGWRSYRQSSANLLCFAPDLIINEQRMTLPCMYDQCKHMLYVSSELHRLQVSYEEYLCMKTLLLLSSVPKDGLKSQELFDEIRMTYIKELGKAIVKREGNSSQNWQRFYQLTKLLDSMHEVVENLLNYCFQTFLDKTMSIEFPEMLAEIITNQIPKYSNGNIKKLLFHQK

[7] = biological target: Glucocorticoid receptor (Homo sapiens) (UniProt P04150); test: GR-EFC Redistribution (AID 451; calls by dose curve; also: potency is read from the fitted curve at half-maximal effect); conditions: CHO-K1 GR-EFC translocation, beta-gal luminescence, 2 h
How it was run: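 CHO-K1 cells expressing nuclear EA and GR-ED fragments of b-gal; compounds titrated up to 46 uM final, 2 h at 37 C. GR nuclear translocation read as complemented b-gal luminescence after 1 h RT detection.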

[8] = biological target: Mitogen-activated protein kinase 10 (Mus musculus) (UniProt Q61831); test: JNK3 AlphaScreen Assay (AID 530; active = well fitted curve in either direction with a large enough effect, not every such curve was filed as active;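 also: kinase came from lysate of stimulated human HepG2 cells; signal reports phosphorylation of biotinylated GST-cJun 1-79 at Ser73 with 10 µM ATP; % is scaled to controls: 0 for no effect and ±100 for the full control effect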); conditions: JNK3 lysate, c-Jun phosphorylation; series mostly up to 57.1 µM
How it was run: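 qHTS format: compounds tested as titrations against IL-1beta/TNF-alpha-activated HepG2 lysate JNK3 with biotin-GST-cJun substrate and 10 uM ATP at room temperature. Loss of anti-phospho-cJun AlphaScreen signal indicates inhibition.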

[9] = biological target: Cytochrome P450 3A4 (Homo sapiens) (UniProt P08684); test: qHTS Assay for Activators of Cytochrome P450 3A4 (AID 885); conditions: recombinant CYP3A4, Luciferin-PPXE luminescence, 60 min; series mostly up to 57.1 µM; also: nearly all actives have a fitted effect of over 65% in size
Sequence of Cytochrome P450 3A4 (Homo sapiens) (P08684 whole entry, looked up): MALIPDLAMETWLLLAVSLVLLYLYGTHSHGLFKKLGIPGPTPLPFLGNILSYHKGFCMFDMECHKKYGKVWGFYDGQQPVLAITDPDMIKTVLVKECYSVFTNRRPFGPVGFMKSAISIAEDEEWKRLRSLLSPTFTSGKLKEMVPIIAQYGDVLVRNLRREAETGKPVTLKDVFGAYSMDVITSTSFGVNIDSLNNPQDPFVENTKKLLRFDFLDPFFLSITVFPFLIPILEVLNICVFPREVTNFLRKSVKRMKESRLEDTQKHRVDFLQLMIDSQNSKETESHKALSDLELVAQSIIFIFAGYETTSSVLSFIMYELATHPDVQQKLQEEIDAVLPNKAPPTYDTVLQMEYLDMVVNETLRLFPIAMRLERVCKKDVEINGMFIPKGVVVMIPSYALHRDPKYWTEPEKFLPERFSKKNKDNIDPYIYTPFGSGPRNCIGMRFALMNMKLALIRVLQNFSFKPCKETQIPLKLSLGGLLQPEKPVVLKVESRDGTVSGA
How it was run: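 Quantitative HTS format: compounds preincubated with 20nM human CYP3A4 and Luciferin-PPXE substrate at KM, reaction started by NADPH regeneration, stopped after 60 min, luciferase luminescence read 20 min later.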

[10] = biological target: Dual specificity protein kinase CLK4 (Homo sapiens) (UniProt Q9HAZ1); test: qHTS Assay for Inhibitors of CDC-like Kinase 4 (Kinase-Glo Assay) (AID 1770); conditions: recombinant Clk4, Kinase-Glo ATP depletion luminescence; series mostly up to 66.7 µM; also: nearly all actives have a fitted effect of over 65% in size; also: potency is read from the fitted curve at half-maximal effect
Sequence of Dual specificity protein kinase CLK4 (Homo sapiens) (Q9HAZ1 whole entry, looked up): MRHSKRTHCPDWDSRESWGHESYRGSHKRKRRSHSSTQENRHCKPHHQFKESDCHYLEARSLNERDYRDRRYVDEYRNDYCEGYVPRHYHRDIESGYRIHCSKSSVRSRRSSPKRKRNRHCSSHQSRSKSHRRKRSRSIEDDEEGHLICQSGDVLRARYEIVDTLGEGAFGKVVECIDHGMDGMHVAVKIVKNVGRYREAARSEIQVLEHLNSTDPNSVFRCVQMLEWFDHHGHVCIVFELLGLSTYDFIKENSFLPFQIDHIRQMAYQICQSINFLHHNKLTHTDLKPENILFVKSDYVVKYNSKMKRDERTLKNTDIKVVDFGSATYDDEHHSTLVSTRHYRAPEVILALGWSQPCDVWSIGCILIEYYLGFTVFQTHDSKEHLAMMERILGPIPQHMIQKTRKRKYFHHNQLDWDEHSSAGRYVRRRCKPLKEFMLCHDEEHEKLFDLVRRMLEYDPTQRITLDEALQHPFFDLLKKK
How it was run: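 Clk4 25 nM, RS peptide 100 uM, ATP 1 uM, pH 7.5 Tris, 10 mM MgCl2, 2.5 mM DTT; 4.5 h RT; ATP depletion read by Kinase-Glo luminescence.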

[11] = biological target: Dual specificity protein kinase CLK4 (Homo sapiens) (UniProt Q9HAZ1); test: qHTS Assay for Inhibitors of CDC-like Kinase 4 (ADP-Glo Assay) (AID 1771); conditions: recombinant CLK4, ADP-Glo luminescence; series mostly up to 80 µM; also: potency is read from the fitted curve at half-maximal effect; nearly all actives have a fitted effect of over 70% in size
How it was run: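 Kinase reaction: Clk4 at 25 nM, RS repeat peptide substrate at 100 uM, ATP at 1 uM, 1 hr, room temperature. Product ADP detected as luciferase signal via ADP-Glo.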

[12] = biological target: Ubiquitin carboxyl-terminal hydrolase 1 (Homo sapiens) (UniProt O94782); test: Inhibitors of USP1/UAF1: Pilot qHTS (AID 504865); conditions: purified USP1/UAF1, Ub-rhodamine cleavage fluorescence; series mostly up to 54.9 µM;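 also: rhodamine fluorescence freed from ubiquitin-rhodamine substrate followed over time; top concentration of the series differs between compounds; % is scaled to controls: 0 for no effect and ±100 for the full control effect; nearly all actives have a fitted effect of over 35% in size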
Sequence of Ubiquitin carboxyl-terminal hydrolase 1 (Homo sapiens) (O94782 whole entry, looked up): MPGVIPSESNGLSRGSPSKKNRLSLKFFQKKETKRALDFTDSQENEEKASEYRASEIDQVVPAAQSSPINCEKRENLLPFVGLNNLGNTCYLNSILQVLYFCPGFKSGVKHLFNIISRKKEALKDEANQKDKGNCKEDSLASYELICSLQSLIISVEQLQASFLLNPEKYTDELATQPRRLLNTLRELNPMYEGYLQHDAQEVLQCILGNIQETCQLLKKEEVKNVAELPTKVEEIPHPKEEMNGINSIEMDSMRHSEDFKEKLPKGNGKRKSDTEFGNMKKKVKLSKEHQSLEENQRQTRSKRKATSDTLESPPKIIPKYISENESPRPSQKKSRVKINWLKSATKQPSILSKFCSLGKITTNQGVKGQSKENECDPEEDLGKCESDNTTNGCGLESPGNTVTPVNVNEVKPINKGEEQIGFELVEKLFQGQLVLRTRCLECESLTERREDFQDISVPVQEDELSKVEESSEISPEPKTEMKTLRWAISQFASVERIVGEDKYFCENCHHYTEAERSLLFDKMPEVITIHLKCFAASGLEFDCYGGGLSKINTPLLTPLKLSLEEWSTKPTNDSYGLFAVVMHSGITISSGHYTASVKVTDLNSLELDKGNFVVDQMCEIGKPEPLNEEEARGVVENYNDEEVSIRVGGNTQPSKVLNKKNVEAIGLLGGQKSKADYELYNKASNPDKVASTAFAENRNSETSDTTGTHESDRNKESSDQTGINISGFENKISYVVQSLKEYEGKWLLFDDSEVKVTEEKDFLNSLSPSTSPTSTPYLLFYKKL
How it was run: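 Enzyme-free wells gave the negative control, while test wells held 1nM USP1/UAF1 preincubated with compound for 15 min at room temperature. Ub-Rho at 150nM final started the reaction, and fluorescence at 480/540 nm was recorded kinetically.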

[13] = biological target: Cytochrome P450 2C19 (Homo sapiens) (UniProt P33261); test: qHTS Assay for Inhibitors and Substrates of Cytochrome P450 2C19 (AID 899); conditions: recombinant CYP2C19, luciferin-H EGE luminescence; series mostly up to 57.1 µM; also: potency is read from the fitted curve at half-maximal effect; nearly all actives have a fitted effect of over 60% in size
Sequence of Cytochrome P450 2C19 (Homo sapiens) (P33261 whole entry, looked up): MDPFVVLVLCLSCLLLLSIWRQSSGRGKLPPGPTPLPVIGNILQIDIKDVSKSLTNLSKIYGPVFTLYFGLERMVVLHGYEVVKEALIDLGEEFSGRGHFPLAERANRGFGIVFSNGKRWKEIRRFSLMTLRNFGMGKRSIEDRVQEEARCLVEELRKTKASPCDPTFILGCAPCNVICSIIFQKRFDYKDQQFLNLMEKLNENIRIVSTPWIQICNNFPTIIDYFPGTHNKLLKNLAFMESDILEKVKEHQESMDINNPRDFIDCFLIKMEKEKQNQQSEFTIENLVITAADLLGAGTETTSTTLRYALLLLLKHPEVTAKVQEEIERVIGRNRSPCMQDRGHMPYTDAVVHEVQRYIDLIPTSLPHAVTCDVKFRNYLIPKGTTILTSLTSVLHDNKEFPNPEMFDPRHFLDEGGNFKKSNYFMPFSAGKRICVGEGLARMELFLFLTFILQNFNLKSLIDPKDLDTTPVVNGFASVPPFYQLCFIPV
How it was run: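 Luminescent read-out of luciferin formed from Luciferin-H EGE (10uM, equal to KM). Enzyme 5nM in 50mM KPO4; compound added, 10 min at 37C, then NADPH regenerating system for 60 min at 37C. Full inhibition defined by 57uM ketoconazole.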

[14] = biological target: Cytochrome P450 3A4 (Homo sapiens) (UniProt P08684); test: qHTS Assay for Inhibitors and Substrates of Cytochrome P450 3A4 (AID 884); conditions: recombinant CYP3A4, Luciferin-PPXE luminescence; series mostly up to 57.1 µM; also: potency is read from the fitted curve at half-maximal effect; nearly all actives have a fitted effect of over 50% in size
How it was run: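 20 nM human CYP3A4 with 25 uM Luciferin-PPXE (at KM) in 200 mM KPO4, preincubated 10 min with compound; NADPH regeneration started a 60 min RT reaction. Luciferin detected by luminescence, normalized to 57 uM ketoconazole as full inhibition.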

[15] = biological target: Dual specificity protein kinase CLK4 (Homo sapiens) (UniProt Q9HAZ1); test: qHTS Assay for Inhibitors of CDC-like Kinase 4 (ADP-FP Assay) (AID 1795); conditions: Transcreener ADP fluorescence polarization; series mostly up to 50 µM; also: nearly all actives have a fitted effect of over 60% in size; also: potency is read from the fitted curve at half-maximal effect
How it was run: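 Kinase activity was followed as ADP output, converted from fluorescence polarization with a calibration curve. Reactions ran one hour at low ATP (1 uM) with RS peptide substrate.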

[16] = biological target: 3',5'-cyclic-AMP phosphodiesterase 4B (Homo sapiens) (UniProt Q07343); test: qHTS Assay for Inhibitors of PDE-IV (AID 607; active = well fitted activation curve with a large enough effect in the main read-out, with a control signal flat, not every such curve was filed as active; also: % of control where 0% means no effect); conditions: HEK293 ACTOne CNG channel cells, membrane potential fluorescence; series mostly up to 22.9 µM
Sequence of 3',5'-cyclic-AMP phosphodiesterase 4B (Homo sapiens) (Q07343 whole entry, looked up): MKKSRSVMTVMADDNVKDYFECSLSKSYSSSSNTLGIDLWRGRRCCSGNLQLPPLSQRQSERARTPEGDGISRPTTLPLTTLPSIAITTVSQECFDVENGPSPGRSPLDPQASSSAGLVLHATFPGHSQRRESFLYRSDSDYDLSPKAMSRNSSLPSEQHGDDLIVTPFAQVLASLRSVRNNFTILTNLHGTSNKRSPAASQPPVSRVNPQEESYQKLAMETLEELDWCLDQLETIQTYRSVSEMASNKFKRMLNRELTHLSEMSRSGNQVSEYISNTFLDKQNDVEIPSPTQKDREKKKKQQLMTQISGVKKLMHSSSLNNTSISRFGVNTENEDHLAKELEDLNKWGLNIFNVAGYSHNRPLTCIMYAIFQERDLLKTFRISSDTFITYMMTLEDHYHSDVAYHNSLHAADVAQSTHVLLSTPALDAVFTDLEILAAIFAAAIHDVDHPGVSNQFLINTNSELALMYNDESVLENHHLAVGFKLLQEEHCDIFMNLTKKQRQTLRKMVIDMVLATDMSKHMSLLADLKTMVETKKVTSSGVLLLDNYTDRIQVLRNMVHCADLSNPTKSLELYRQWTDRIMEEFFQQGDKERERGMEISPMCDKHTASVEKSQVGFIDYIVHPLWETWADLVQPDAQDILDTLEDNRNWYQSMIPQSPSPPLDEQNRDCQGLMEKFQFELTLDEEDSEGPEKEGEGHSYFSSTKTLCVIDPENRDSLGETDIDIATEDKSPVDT
How it was run: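 Live HEK293 cells with a modified cyclic nucleotide-gated (CNG) channel report intracellular cAMP via membrane-potential dye fluorescence (ex 535/em 590 nm). Endogenous PDE-IV was targeted. Compounds were tested at up to 22.9 uM final; RO 20-1724 100 uM served as control.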

[17] = biological target: Cytochrome P450 2D6 (Homo sapiens) (UniProt P10635); test: qHTS Assay for Inhibitors and Substrates of Cytochrome P450 2D6 (AID 891); conditions: recombinant CYP2D6, luciferin-ME EGE luminescence; series mostly up to 57.1 µM; also: potency is read from the fitted curve at half-maximal effect; nearly all actives have a fitted effect of over 60% in size
How it was run: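 Human CYP2D6 (5 nM) with 30 uM Luciferin-ME EGE (at Km) in 100 mM KPO4, compound preincubated 10 min, then NADPH regeneration system for 60 min at room temperature. Luciferin read by luminescence; normalized to 1.43 uM quinidine.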

Row | SMILES | Potency [1] | activity change, negative = inhibition [2] | Potency [3] | activity change, negative = inhibition [4] | outcome [5] | Potency [6] | Potency [7] | Potency [8] | outcome [9] | Potency [10] | Potency [11] | Potency [12] | Potency [13] | Potency [14] | Potency [15] | Potency [16] | Potency [17]
1 | CN1CCN(c2ncnc3ccc(-c4cccc(C#N)c4)cc23)CC1 | > 11.4 µM | -0.311% | 1.26 µM (active) | -4.66% | inactive | > 46 µM | > 46 µM | inactive | inactive | 15.8 µM (active) | 15.8 µM (active) | inactive |  |  |  |  | 
2 | CCNc1ncc2nc(C)c(=O)n(CCc3ccccc3)c2n1 | > 11.4 µM | -15.2% |  | -12.8% | inactive | > 9.22 µM | > 46 µM | inactive | inactive | 7.94 µM (active) | 7.94 µM (active) | inactive | 0.316 µM (active) |  |  |  | 
3 | Cc1ccccc1-c1ccc2ncnc(-n3ccnc3)c2c1 | > 11.4 µM |  |  |  |  | > 46 µM | > 46 µM | inactive | inactive | 7.94 µM (active) | 7.08 µM (active) | inactive | 2 µM (active) | 0.501 µM (active) | 3.98 µM (active) |  | 
4 | COc1ccc(Oc2ncc3nc(-c4ccccc4)c(=O)n(C[C@H]4CCCO4)c3n2)cc1 | > 11.4 µM |  |  | -3.65% | inactive | > 9.22 µM | > 46 µM | inactive |  | inactive |  | inactive |  |  | inactive | inactive | 
5 | COCCn1c(=O)c(CCc2ccccc2)nc2cncnc21 | > 11.4 µM | -15.8% | 10 µM (active) | 9.83% |  | > 9.22 µM | > 46 µM | inactive | inactive | inactive |  | inactive |  | 7.94 µM (active) | inactive | inactive | 
6 | CCNc1ncc2nc(CCc3ccccc3)c(=O)n(C3CC3)c2n1 |  | -7.57% | 3.16 µM (active) | 11.9% | inactive | > 9.22 µM | > 46 µM | inactive | inactive | inactive |  | inactive | 6.31 µM (active) |  | inactive |  | 0.398 µM (active)
7 | COc1ccccc1CNc1ncncc1-c1ccccc1Cl | > 11.4 µM | -2.69% | 10 µM (active) | -21.7% | inactive | > 46 µM |  | inactive | inactive | inactive |  | inactive | 1.26 µM (active) | 0.199 µM (active) | inactive | inactive | 2 µM (active)

Source: PubChem BioAssay (NCATS)
